Assay [1] concerns the target T1, Mitogen-activated protein kinase kinase kinase 7 (Homo sapiens) (UniProt O43318).
T1 sequence (whole entry): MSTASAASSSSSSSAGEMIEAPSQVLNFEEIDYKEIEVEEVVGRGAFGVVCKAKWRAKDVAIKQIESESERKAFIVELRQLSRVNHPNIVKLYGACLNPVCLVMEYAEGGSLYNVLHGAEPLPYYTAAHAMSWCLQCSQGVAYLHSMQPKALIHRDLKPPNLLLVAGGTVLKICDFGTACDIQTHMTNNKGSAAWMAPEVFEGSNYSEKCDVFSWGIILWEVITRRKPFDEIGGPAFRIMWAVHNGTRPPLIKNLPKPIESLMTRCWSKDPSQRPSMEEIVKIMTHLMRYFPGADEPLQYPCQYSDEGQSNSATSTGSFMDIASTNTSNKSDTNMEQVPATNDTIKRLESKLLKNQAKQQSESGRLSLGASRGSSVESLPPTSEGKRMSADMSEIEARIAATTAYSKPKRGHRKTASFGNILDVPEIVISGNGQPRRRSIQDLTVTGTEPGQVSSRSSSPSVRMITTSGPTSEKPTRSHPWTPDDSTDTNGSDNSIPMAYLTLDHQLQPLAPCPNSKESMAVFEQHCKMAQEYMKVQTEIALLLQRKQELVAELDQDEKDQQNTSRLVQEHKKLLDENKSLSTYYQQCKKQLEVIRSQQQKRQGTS
The following applies: at 1 µM.

In assay [2] the target is T1, Mitogen-activated protein kinase kinase kinase 7 (Homo sapiens). The following applies: at 10 µM.
Assay [3] concerns the target T2, Serine/threonine-protein kinase TAO1 (Homo sapiens) (UniProt Q7L7X3).
T2 sequence (whole entry): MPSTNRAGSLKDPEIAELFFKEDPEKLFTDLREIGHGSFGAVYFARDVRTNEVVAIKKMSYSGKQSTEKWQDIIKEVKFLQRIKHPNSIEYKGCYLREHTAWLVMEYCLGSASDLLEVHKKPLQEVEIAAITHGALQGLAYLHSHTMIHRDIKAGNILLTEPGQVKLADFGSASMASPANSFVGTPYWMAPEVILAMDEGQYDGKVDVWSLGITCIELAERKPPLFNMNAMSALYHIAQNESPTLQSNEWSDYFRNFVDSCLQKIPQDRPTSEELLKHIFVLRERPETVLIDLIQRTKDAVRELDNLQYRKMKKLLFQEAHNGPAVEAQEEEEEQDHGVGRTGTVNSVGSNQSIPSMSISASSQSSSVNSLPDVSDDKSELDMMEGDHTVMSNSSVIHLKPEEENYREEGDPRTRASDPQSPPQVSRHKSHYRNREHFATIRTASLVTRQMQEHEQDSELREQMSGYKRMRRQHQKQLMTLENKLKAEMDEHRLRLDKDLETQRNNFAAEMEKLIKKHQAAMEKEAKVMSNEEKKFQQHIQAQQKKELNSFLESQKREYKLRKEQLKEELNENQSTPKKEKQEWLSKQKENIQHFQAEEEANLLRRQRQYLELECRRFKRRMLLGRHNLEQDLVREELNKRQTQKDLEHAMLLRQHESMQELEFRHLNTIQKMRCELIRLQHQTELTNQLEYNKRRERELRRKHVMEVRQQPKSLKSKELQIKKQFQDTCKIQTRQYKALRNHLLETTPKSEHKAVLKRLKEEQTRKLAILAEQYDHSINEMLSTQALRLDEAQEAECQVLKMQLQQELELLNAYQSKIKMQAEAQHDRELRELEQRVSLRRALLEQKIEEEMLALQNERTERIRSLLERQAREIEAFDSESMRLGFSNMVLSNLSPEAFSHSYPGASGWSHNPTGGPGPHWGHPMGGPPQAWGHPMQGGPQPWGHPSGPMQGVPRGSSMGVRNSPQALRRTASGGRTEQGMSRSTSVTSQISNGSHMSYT
The following applies: at 1 µM.

The target of assay [4] is T2, Serine/threonine-protein kinase TAO1 (Homo sapiens). The following applies: at 10 µM.
The target in assay [5] is T3, Serine/threonine-protein kinase TAO2 (Homo sapiens) (UniProt Q9UL54).
T3 sequence (whole entry): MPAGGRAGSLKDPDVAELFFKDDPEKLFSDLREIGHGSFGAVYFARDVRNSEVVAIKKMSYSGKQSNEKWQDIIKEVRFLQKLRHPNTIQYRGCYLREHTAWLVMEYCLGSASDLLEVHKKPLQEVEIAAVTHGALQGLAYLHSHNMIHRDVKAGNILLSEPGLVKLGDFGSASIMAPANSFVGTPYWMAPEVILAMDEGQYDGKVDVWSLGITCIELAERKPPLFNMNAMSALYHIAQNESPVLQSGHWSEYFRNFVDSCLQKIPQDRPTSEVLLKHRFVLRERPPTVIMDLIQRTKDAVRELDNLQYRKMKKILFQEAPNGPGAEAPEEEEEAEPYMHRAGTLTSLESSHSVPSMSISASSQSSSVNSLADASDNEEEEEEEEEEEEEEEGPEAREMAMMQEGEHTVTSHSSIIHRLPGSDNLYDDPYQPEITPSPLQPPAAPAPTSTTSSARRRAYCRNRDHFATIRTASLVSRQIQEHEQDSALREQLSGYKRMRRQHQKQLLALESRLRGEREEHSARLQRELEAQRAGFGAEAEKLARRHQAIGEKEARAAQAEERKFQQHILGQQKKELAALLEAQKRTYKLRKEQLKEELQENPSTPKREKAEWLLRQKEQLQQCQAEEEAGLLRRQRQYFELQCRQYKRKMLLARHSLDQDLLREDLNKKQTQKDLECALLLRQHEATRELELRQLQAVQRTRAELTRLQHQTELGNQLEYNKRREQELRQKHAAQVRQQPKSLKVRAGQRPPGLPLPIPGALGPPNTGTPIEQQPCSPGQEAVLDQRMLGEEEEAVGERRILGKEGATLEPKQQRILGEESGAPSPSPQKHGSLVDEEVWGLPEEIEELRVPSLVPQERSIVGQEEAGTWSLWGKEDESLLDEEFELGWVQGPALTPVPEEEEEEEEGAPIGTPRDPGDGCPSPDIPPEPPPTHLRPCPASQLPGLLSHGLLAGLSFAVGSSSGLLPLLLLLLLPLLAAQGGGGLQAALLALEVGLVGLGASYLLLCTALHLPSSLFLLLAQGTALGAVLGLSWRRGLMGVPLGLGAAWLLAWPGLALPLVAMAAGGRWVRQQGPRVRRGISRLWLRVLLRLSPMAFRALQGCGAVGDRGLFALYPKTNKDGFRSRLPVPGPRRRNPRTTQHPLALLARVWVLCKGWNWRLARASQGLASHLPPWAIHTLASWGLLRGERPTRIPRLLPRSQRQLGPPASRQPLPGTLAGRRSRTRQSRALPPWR
The following applies: at 1 µM.

For assay [6], the target named is T3, Serine/threonine-protein kinase TAO2 (Homo sapiens). Conditions: at 10 µM.
Assay [7] deals with T4, Serine/threonine-protein kinase TAO3 (Homo sapiens) (UniProt Q9H2K8).
T4 sequence (whole entry): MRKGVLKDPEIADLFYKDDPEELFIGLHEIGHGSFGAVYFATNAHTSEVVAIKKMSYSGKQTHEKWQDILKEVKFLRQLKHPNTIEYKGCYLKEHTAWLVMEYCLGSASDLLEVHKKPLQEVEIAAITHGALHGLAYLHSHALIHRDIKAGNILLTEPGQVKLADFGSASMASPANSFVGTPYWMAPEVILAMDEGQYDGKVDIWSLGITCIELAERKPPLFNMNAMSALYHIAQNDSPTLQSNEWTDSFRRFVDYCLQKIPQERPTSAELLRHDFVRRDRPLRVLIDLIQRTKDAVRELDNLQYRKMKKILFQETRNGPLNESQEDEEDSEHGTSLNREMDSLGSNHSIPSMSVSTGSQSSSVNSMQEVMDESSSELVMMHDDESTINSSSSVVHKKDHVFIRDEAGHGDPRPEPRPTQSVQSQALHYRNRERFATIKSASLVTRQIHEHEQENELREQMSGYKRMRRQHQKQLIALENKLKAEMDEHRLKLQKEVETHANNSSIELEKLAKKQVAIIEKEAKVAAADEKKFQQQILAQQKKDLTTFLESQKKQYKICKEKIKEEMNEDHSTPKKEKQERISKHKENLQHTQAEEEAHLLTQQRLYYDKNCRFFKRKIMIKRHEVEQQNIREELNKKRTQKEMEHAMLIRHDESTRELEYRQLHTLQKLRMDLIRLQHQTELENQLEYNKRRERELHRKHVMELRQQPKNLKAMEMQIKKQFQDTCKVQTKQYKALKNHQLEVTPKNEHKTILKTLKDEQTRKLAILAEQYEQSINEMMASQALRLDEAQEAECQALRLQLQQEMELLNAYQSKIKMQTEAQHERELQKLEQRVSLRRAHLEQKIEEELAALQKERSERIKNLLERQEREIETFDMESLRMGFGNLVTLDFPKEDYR
The following applies: at 1 µM.

The target in assay [8] is T4, Serine/threonine-protein kinase TAO3 (Homo sapiens). Conditions: at 10 µM.
Assay [9] has as its target T5, Serine/threonine-protein kinase TBK1 (Homo sapiens) (UniProt Q9UHD2).
T5 sequence (whole entry): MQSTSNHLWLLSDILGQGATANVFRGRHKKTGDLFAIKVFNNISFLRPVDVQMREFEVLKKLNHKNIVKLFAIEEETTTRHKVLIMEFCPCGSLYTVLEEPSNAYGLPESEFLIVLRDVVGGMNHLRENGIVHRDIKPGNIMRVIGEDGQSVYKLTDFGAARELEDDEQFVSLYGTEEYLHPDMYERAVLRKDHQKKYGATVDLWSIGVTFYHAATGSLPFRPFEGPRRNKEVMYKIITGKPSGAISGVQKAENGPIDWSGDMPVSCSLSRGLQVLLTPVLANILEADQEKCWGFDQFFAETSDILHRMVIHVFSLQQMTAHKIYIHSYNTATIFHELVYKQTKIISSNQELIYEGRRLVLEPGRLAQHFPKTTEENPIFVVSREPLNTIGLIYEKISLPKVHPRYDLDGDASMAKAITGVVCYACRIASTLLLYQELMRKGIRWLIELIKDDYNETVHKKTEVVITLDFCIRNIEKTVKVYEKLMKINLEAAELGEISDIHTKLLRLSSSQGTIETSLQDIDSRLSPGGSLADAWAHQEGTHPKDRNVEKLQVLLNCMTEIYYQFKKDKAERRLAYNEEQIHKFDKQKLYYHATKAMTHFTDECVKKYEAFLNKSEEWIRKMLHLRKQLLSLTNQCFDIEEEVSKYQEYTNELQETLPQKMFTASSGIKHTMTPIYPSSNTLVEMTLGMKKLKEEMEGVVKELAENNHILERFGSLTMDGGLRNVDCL
Conditions: at 1 µM.

In the case of `Oc1c2ccccc2c2c3c(cccc13)N=N2`, the residual activity in [1] was determined as 41%; in assay [2] it was 19%; in assay [3], 69%; in assay [4], 25%; in assay [5] it was 101%; in [6], 69%. The residual activity stood at 69% in assay [7], 27% in assay [8] and 35% in assay [9].

For the origin of these results see ChEMBL document CHEMBL2218924, “A broad activity screen in support of a chemogenomic map for kinase signalling research and drug discovery” (Biochem J, 2013).
